Results on seven compounds are retold here after ChEMBL document CHEMBL1961873, “Compounds: GSK PKIS; Assays: Nanosyn kinase panel” (2012).

SMILES strings stand for the structures.

Experiment [1] has as its target Mitogen-activated protein kinase kinase kinase kinase 4 (Homo sapiens) (UniProt O95819). The following applies: at 1 µM.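 Note: reported figure is an averaged inhibition value.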
The target of experiment [2] is Dual specificity mitogen-activated protein kinase kinase 1 (Homo sapiens) (UniProt Q02750). The following applies: at 0.1 µM.
For experiment [3] the target is unchanged. The settings on record: at 1 µM.
The target of experiment [4] is Misshapen-like kinase 1 (Homo sapiens) (UniProt Q8N4C8). The following applies: at 0.1 µM.
For experiment [5] the target is unchanged. The settings on record: at 1 µM.
Experiment [6] deals with T1, Serine/threonine-protein kinase 4 (Homo sapiens) (UniProt Q13043).
T1 sequence (whole entry): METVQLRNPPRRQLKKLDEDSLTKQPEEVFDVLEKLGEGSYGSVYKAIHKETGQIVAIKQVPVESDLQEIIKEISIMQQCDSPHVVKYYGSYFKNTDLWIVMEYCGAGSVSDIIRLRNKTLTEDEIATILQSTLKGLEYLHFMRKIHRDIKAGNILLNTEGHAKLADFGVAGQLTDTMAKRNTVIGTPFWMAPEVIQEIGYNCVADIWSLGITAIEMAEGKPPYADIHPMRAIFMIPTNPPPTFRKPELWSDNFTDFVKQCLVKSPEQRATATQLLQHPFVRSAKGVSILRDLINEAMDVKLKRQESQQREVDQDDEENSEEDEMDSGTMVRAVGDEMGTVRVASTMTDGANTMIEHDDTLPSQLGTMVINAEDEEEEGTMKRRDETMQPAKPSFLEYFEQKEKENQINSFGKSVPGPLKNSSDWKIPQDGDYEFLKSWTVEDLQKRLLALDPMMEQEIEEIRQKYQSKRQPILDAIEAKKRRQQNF
The settings on record: at 0.1 µM.

Experiment [7] addresses T1, Serine/threonine-protein kinase 4 (Homo sapiens). The settings on record: at 1 µM.
Experiment [8] deals with T2, Serine/threonine-protein kinase 3 (Homo sapiens) (UniProt Q13188).
T2 sequence (whole entry): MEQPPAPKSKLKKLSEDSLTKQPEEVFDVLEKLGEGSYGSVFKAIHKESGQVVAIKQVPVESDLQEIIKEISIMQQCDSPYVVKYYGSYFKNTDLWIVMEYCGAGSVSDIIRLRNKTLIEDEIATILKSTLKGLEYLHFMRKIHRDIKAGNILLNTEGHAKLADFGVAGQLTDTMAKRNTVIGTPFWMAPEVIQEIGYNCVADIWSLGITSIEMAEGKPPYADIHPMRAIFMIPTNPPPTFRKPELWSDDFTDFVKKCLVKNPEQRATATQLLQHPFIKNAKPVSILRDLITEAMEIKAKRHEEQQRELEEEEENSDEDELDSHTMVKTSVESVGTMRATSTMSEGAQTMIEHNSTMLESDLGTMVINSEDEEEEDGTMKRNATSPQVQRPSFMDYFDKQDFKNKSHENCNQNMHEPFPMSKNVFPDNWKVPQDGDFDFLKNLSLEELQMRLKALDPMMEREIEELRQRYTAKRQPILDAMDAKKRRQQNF
The settings on record: at 0.1 µM.

For experiment [9], the target named is T2, Serine/threonine-protein kinase 3 (Homo sapiens). The settings on record: at 1 µM.
Experiment [10] addresses Serine/threonine-protein kinase 26 (Homo sapiens) (UniProt Q9P289). The following applies: at 0.1 µM.
Experiment [11] has the same target. The following applies: at 1 µM.
Experiment [12] concerns the target Serine/threonine-protein kinase PAK 1 (Homo sapiens) (UniProt Q13153). The settings on record: at 0.1 µM.
For experiment [13] the target is unchanged. The following applies: at 1 µM.
Experiment [14] addresses Serine/threonine-protein kinase PAK 2 (Homo sapiens) (UniProt Q13177). The settings on record: at 0.1 µM.
Experiment [15] shares this target. The following applies: at 1 µM.
Experiment [16] concerns the target Serine/threonine-protein kinase PAK 3 (Homo sapiens) (UniProt O75914). The following applies: at 0.1 µM.
Experiment [17] shares this target. The following applies: at 1 µM.
Experiment [18] has as its target Serine/threonine-protein kinase PAK 5 (Homo sapiens) (UniProt Q9P286). The settings on record: at 0.1 µM.
Experiment [19] has the same target. The following applies: at 1 µM.
For experiment [20], the target named is Serine/threonine-protein kinase PAK 6 (Homo sapiens) (UniProt Q9NQU5). The settings on record: at 0.1 µM.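 Note: mean PAK6 inhibition reported from the GSK PKIS screen.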
Serine/threonine-protein kinase PAK 6 (Homo sapiens), sequence (Q9NQU5 whole entry, looked up): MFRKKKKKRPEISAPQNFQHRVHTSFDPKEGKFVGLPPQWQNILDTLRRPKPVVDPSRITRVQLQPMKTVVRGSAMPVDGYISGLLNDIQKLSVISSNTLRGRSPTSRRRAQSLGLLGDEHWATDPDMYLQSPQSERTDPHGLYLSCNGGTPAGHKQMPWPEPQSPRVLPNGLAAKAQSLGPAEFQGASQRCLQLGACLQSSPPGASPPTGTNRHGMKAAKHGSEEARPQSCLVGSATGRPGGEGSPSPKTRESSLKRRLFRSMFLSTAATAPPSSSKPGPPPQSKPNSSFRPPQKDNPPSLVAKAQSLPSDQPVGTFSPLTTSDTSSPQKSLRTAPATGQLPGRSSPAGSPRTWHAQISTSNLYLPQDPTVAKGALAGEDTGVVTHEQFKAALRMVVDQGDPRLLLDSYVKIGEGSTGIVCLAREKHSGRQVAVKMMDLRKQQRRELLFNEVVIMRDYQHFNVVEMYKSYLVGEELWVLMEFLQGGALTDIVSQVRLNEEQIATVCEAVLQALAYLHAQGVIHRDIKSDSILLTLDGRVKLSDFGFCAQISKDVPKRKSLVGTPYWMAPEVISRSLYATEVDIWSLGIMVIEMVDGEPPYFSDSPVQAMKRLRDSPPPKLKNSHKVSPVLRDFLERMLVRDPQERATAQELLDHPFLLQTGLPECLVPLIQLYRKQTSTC

Mitogen-activated protein kinase kinase kinase kinase 4 (Homo sapiens), sequence (O95819 2-1239 limits assumed): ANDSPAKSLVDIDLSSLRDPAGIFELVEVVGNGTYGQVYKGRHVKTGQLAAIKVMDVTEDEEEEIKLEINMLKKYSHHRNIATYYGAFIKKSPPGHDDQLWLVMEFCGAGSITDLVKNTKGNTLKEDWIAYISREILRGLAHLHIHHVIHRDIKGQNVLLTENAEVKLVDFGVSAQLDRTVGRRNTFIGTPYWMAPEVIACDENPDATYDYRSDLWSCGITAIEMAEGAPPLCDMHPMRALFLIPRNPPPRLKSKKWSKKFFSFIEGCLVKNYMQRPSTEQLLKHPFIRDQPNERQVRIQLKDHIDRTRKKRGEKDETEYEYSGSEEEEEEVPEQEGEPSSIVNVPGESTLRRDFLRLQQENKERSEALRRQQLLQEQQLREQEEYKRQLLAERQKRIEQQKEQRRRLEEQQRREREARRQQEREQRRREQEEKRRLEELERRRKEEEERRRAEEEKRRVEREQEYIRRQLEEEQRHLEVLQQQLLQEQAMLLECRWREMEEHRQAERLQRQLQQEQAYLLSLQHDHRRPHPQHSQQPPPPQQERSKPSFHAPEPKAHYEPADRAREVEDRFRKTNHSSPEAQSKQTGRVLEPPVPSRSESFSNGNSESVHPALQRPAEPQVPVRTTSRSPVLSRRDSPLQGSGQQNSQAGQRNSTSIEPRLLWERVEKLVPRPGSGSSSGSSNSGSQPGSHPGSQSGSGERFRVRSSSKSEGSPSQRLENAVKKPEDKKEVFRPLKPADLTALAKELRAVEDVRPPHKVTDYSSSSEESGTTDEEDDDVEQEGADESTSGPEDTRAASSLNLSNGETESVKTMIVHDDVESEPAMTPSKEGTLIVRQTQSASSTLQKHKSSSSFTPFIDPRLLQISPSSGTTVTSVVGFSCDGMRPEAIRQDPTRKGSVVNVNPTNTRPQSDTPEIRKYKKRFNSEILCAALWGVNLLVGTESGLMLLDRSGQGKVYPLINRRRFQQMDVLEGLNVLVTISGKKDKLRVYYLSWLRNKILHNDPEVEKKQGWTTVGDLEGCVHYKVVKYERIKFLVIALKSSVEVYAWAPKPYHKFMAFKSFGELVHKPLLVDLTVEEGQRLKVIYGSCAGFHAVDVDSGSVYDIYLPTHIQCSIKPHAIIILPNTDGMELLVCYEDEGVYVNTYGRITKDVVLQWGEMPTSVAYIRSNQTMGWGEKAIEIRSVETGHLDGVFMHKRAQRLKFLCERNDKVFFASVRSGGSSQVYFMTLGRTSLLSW
Serine/threonine-protein kinase 26 (Homo sapiens), sequence (Q9P289 2-416 limits assumed): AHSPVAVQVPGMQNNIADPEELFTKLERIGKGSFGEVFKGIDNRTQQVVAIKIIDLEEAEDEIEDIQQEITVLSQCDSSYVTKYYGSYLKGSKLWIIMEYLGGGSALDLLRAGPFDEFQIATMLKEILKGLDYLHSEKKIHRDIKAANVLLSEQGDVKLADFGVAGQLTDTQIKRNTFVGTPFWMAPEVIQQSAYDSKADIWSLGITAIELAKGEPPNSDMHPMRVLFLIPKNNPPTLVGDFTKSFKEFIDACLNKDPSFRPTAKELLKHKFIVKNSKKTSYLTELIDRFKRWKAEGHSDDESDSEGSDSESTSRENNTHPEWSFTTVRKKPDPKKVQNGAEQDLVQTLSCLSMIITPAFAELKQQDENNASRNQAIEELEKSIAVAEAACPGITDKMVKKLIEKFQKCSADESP
Serine/threonine-protein kinase PAK 1 (Homo sapiens), sequence (Q13153 whole entry): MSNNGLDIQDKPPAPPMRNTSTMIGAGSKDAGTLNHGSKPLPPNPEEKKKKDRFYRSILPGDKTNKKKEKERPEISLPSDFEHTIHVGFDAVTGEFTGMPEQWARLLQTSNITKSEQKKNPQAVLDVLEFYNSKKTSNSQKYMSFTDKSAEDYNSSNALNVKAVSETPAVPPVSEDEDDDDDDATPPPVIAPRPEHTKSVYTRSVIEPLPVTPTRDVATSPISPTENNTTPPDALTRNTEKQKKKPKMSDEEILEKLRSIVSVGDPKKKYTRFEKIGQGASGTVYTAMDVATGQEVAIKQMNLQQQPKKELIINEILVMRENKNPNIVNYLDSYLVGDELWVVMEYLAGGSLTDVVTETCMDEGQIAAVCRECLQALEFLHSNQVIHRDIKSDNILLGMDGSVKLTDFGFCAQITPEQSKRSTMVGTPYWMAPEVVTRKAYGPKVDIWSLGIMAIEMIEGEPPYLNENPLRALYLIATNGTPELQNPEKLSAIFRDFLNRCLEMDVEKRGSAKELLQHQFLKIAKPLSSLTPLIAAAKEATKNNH
Serine/threonine-protein kinase PAK 5 (Homo sapiens), sequence (Q9P286 whole entry, looked up): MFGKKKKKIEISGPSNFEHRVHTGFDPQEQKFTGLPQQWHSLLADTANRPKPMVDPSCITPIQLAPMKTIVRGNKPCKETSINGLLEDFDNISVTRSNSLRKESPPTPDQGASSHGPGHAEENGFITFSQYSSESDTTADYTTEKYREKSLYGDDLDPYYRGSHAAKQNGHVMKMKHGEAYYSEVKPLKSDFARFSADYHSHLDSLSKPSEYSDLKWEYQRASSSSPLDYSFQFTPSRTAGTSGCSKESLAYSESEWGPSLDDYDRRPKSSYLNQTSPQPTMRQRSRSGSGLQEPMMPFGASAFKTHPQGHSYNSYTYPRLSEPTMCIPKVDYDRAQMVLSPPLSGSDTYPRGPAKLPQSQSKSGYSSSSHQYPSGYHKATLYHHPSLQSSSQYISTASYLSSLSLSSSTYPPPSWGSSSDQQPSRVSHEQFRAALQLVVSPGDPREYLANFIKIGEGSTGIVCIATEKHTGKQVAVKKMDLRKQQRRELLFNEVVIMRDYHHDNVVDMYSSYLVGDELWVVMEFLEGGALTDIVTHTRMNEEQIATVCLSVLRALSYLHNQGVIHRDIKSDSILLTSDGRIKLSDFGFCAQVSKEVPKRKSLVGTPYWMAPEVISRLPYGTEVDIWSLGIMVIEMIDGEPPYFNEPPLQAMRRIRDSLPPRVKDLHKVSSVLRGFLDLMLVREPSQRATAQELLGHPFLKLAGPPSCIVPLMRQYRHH
Serine/threonine-protein kinase PAK 2 (Homo sapiens), sequence (Q13177 whole entry): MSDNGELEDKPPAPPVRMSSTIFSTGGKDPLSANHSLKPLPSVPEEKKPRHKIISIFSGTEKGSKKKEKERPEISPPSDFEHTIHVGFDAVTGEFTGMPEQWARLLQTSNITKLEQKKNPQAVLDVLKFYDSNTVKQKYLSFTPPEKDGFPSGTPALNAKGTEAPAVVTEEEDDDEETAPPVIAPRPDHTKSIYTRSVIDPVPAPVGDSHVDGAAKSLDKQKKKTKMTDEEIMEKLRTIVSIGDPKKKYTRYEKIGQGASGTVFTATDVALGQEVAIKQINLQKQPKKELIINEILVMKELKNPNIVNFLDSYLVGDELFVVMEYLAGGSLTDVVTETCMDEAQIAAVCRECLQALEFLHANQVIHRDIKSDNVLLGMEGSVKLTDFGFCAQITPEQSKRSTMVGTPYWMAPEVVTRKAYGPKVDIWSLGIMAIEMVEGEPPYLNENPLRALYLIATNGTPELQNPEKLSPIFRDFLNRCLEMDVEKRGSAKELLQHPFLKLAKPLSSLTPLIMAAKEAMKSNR
Dual specificity mitogen-activated protein kinase kinase 1 (Homo sapiens), sequence (Q02750 whole entry): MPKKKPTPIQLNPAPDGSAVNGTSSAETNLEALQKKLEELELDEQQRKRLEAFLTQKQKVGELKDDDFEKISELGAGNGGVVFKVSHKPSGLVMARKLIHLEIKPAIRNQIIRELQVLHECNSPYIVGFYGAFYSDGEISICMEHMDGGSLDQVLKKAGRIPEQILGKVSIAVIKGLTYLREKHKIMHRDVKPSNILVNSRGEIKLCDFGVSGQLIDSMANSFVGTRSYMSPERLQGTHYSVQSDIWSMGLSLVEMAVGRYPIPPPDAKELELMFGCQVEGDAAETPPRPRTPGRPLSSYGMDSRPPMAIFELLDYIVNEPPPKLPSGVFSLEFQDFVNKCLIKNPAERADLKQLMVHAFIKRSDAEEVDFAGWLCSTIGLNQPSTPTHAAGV

As for `NS(=O)(=O)c1ccc(Nc2cc(-c3ccc(O)c(F)c3)n[nH]2)cc1`, the inhibition – broadly, the drop in the measured response relative to a control, in per cent – in [1] was 76.2%; in [2], -2.69%; in [3], -3.65%; in experiment [4] it was 11.6%; in experiment [5], 65.7%; in experiment [6] it was -1.34%. Moreover, the inhibition in experiment [7] was 12.6%; in experiment [8] it was -1.84%; in experiment [9], 9.64%; in experiment [10], 0.95%; in experiment [11] it was 3.14%; in experiment [12], -5.59%. Also, the inhibition was -0.83% in [13]; -1.12% in [14]; -1.29% in experiment [15]; -4.62% in [16]; -3.25% in experiment [17]; -6.87% in experiment [18]. Further, the values for the inhibition in experiment [19] and in experiment [20] were -2.39% and 1.44%, respectively.

For `Cc1ccc(NC(=O)c2ccoc2)cc1-c1ccc(C(=O)NCC2CC2)cc1`, the inhibition in experiment [1] was determined as 1.38%; in [2], 2.89%; in experiment [3], 2.27%; in [4] it was 2.91%; in experiment [5], 1.4%; in experiment [6], 4.29%. Further, the inhibition in [7] is 2.08%; in experiment [8], 4.78%; in experiment [9] it was 4.5%; in [10], -1.09%; in [11], -2.75%; in experiment [12] it was 3.52%. The inhibition in experiment [13] was 4.54%; in experiment [14], 0.23%; in experiment [15] it was -1.68%; in experiment [16] it was 2.22%; in experiment [17], 1.14%; in experiment [18], -1.43%. For the same compound, the inhibition was 2.58% in experiment [19] and -5.33% in experiment [20].

Turning to `C[C@@H](Oc1cc(-n2cnc3ccc(OC4CCN(C)CC4)cc32)sc1C(N)=O)c1ccccc1Cl`, the inhibition in experiment [1] was 7.81%; in [2], 1.83%; in experiment [3], 2.54%; in experiment [4] it was 6.26%; in [5], 5.92%; in experiment [6], 4.68%. The inhibition is 19.5% in experiment [7]; 6.85% in experiment [8]; 13.4% in [9]; -3.27% in experiment [10]; 5.45% in experiment [12]; 7.26% in [13]. Moreover, the inhibition in experiment [14] stood at 1.74%; in experiment [15], 2.5%; in [16], 5.07%; in experiment [17] it was 10.3%; in experiment [18], 4.34%; in experiment [19], 5.61%.

Turning to `C[C@@H](Oc1cc(-n2cnc3ccc(OCC4CCN(C)CC4)cc32)sc1C(N)=O)c1ccccc1Cl`, the inhibition in experiment [1] stood at 11.6%; in experiment [2], 6.35%; in experiment [3] it was 5.61%; in experiment [4], 6.3%; in [5], 10.1%; in experiment [6] it was 14.8%. The inhibition was 56.7% in [7]; 11.7% in experiment [8]; 39.7% in [9]; -8.39% in experiment [10]; 9.41% in experiment [12]; 11.3% in [13]. The inhibition in [14] was 3.01%; in [15], 3.81%; in [16], 6.02%; in experiment [17], 6.85%; in [18], 5.72%; in [19], 7.38%.

As to `CN(C)CCOc1ccc(-c2cc(-c3ccc4c(c3)CCC4=NO)c(-c3ccncc3)o2)cc1`, the inhibition in [1] was 17.3%; in [2], 1.44%; in experiment [3] it was 2.23%; in [4], 0.59%; in [5] it was 12.5%; in [6], -0.36%. Also, the inhibition in experiment [7] was 0.8%; in experiment [8], -1.52%; in experiment [9], 1.19%; in experiment [10], 0.59%; in experiment [11], 3.69%; in [12], -4.98%. For the same compound, the inhibition in experiment [13] is -1.45%; in [14], -1.68%; in experiment [15], -2.82%; in experiment [16] it was -1.69%; in [17], -1.63%; in experiment [18] it was -8.32%. The inhibition is -0.63% in experiment [19] and 1.99% in [20].

For `COc1cc(C)c(N(C)C(=O)CN(C)C)cc1Nc1nc(Nc2cccc(F)c2C(N)=O)c2cc[nH]c2n1`, the inhibition was 4.77% in experiment [1]; 2.7% in [2]; 4.56% in experiment [3]; 2.85% in experiment [4]; 1.74% in experiment [5]; 4.57% in experiment [6]. Further, the inhibition in experiment [7] was 4.81%; in [8] it was 5.2%; in experiment [9] it was 4.32%; in [10], -0.43%; in [11], -1.63%; in experiment [12] it was 1.45%. Further, the inhibition in [13] stood at 0.54%; in [14], 1.63%; in experiment [15], 0.77%; in experiment [16], 1.47%; in experiment [17], 2.79%; in experiment [18] it was 1.86%. Also, the inhibition in experiment [19] was 1.84%; in [20], -1.02%.

On to `NS(=O)(=O)c1ccc(N/N=C2\C(=O)Nc3ccc(C(=O)NCCCn4ccnc4)cc32)cc1`, for which the inhibition is 52.1% in experiment [1]; 10.7% in experiment [2]; 38% in experiment [3]; 9.83% in experiment [4]; 41.5% in experiment [5]; 28.6% in [6]. Moreover, the inhibition was 75.5% in experiment [7]; 22.2% in experiment [8]; 70% in experiment [9]; -0.28% in experiment [10]; 6.6% in experiment [11]; 4.13% in experiment [12]. In addition, the inhibition in experiment [13] was 11.5%; in experiment [14], 0.82%; in [15], 2.78%; in [16], 4.22%; in experiment [17] it was 5.04%; in [19] it was -1.29%. Further, the inhibition in experiment [20] was -2.98%.
